# Test results taken from the supplement of paper PMC7366291.
# Structures can show the parent of a compound that is named as a salt. ± gives the standard deviation or the standard deviation of the averaged measurements.
# How the values were obtained:
# Details in all cases: 25 µM; exposure: 24-48 hpf
# [1] = tested on: Danio rerio Tg(wt1b:EGFP) embryo, pronephros; test: glomerular separation, fold change vs DMSO control; higher = glomeruli further apart (abnormal)
# How it was run: (§1)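 Dechorionated Tg(wt1b:EGFP) zebrafish embryos were kept from 24 to 48 hpf at 28.5°C in HEPES-buffered E3 containing 0.003% PTU, 0.5% DMSO and 25 μM compound. The pronephroi were then imaged from the dorsal side in agarose-filled 96-well plates at 470 nm with 10 z-slices, and 16 reference points were placed by hand on maximum projections in Fiji so that a macro could calculate distances and angles. Values lying more than 2 SD from the mean of a feature were discarded. Every feature is given as a fold change against the mean of DMSO-treated embryos from the same day.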
# [2] = tested on: Danio rerio Tg(wt1b:EGFP) embryo, pronephros; test: glomerular width (mean of left and right), fold change vs DMSO control; higher = wider glomerulus
# How it was run: as §1
# [3] = tested on: Danio rerio Tg(wt1b:EGFP) embryo, pronephros; test: fraction of imaged embryos annotated as normal kidney; higher = less nephrotoxic; extreme values may be limits of the assay
# How it was run: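 From 24 to 48 hpf at 28.5°C, dechorionated Tg(wt1b:EGFP) zebrafish embryos in 12-well plates were kept in 5 mM HEPES-buffered E3 with 0.003% PTU, 0.5% DMSO and 25 μM compound. Pronephroi were imaged by widefield fluorescence at 470 nm and judged by eye from maximum projections. Reported is the proportion of embryos per treatment in the normal-kidney category.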
# [4] = tested on: Danio rerio Tg(wt1b:EGFP) embryo, pronephros; test: pronephric angle neck segment to proximal convoluted tubule (mean of left and right), fold change vs DMSO control; higher = larger pronephric angle
# How it was run: as §1
Compound,glomerular separation [1],glomerular width [2],fraction of imaged embryos annotated as normal kidney [3],pronephric angle neck segment [4]
O=C1CN(/N=C/c2ccc(-c3ccc([N+](=O)[O-])cc3)o2)C(=O)N1 [Dantrolene sodium salt],1.46 ± 0.66,0.974 ± 0.084,0.833,1.02 ± 0.016
CCCN(CCC)C(=O)C(CCC(=O)O)NC(=O)c1ccccc1 (stereo unspecified) [Proglumide],0.949 ± 0.28,1.07 ± 0.049,0.917,1.037 ± 0.006
COCCOC(=O)C1=C(C)NC(C)=C(C(=O)OC(C)C)C1c1cccc([N+](=O)[O-])c1 (stereo unspecified) [Nimodipine],1.64 ± 1.1,0.786 ± 0.066,0.5,0.954 ± 0.049
Nc1ccc(S(=O)(=O)Nc2cnc3ccccc3n2)cc1 [Sulfaquinoxaline sodium salt],0.886 ± 0.3,0.97 ± 0.033,1,1.09 ± 0.012
CCCNC(C)C(=O)Nc1ccccc1C (stereo unspecified) [Prilocaine hydrochloride],1.28 ± 1.1,0.947 ± 0.032,0.75,1.02 ± 0.081
C[C@@H]1C[C@H]2[C@@H]3C[C@H](F)C4=CC(=O)C=C[C@]4(C)[C@@]3(Cl)[C@@H](O)C[C@]2(C)[C@H]1C(=O)COC(=O)C(C)(C)C [Clocortolone pivalate],1.59 ± 0.52,1.26 ± 0.019,0.167,1.077 ± 0.009
C[C@H]1O[C@H](O[C@H]2[C@H](O)[C@@H](O)[C@@H](O[C@H]3[C@H](O)[C@@H](O)C(O)O[C@@H]3CO)O[C@@H]2CO)[C@H](O)[C@@H](O)[C@@H]1N[C@H]1C=C(CO)[C@@H](O)[C@H](O)[C@H]1O (stereo partly specified) [Acarbose],0.951 ± 0.24,0.879 ± 0.1,0.833,1.02 ± 0.014
NS(=O)(=O)Cc1noc2ccccc12 [Zonisamide],0.805 ± 0.15,1 ± 0.059,0.917,1.02 ± 0.017
CCc1c(C)[nH]c2c1C(=O)C(CN1CCOCC1)CC2 (stereo unspecified) [Molindone hydrochloride],0.897 ± 0.23,1 ± 0.018,0.833,0.956 ± 0.0018
CN(N=O)C(=O)N[C@@H](C=O)[C@@H](O)[C@H](O)[C@H](O)CO [Streptozotocin],0.671 ± 0.14,1.06 ± 0.047,1,1.01 ± 0.025
"OC(CCN1CCCCC1)(c1ccccc1)C1CCCCC1 (stereo unspecified) [Trihexyphenidyl-D,L Hydrochloride]",0.867 ± 0.41,0.97 ± 0.04,0.833,0.985 ± 0.056
CCCCNc1ccc(C(=O)OCCOCCOCCOCCOCCOCCOCCOCCOCCOC)cc1 [Benzonatate],1.12 ± 0.54,0.897 ± 0.012,0.7,1.09 ± 0.039
CN(C)CCCSC(=N)N [Dimaprit dihydrochloride],0.745 ± 0.36,1.05 ± 0.052,0.75,1 ± 0.022
CNCCCC12CCC(c3ccccc31)c1ccccc12 [Maprotiline hydrochloride],1.28 ± 0.49,0.992 ± 0.049,0.909,1.1 ± 0.058
CC1CC(OC(=O)C(O)c2ccccc2)CC(C)(C)N1C (stereo unspecified) [Eucatropine hydrochloride],0.748 ± 0.31,0.975 ± 0.042,0.917,0.9583 ± 0.0057
Cc1ccccc1N1C(=O)c2cc(S(N)(=O)=O)c(Cl)cc2NC1C (stereo unspecified) [Metolazone],0.86 ± 0.34,1 ± 0.062,0.917,1.03 ± 0.016
O=C1NCC2(CCN(CCc3ccccc3)CC2)O1 [Fenspiride hydrochloride],1.24 ± 0.7,0.944 ± 0.024,0.833,1.09 ± 0.038
NC(=O)OCC(O)COc1ccc(Cl)cc1 (stereo unspecified) [Chlorphensin carbamate],0.973 ± 0.47,0.982 ± 0.071,0.833,1.12 ± 0.099
CN[C@@H]1[C@@H](O)[C@@H](O[C@@H]2[C@@H](O)[C@H](O[C@H]3OC(CN)=CC[C@H]3N)[C@@H](N)C[C@H]2N)OC[C@]1(C)O [Sisomicin sulfate],1.23 ± 0.84,1.02 ± 0.043,0.833,1.11 ± 0.029
Cc1ncc([N+](=O)[O-])n1CC(O)CCl (stereo unspecified) [Ornidazole],0.923 ± 0.39,1.06 ± 0.028,0.75,0.985 ± 0.027
Nc1ccn([C@@H]2O[C@H](CO)[C@@H](O)[C@@H]2O)c(=O)n1 [Cytarabine],0.773 ± 0.16,1.06 ± 0.016,0.917,0.998 ± 0.015
O=C1C(CC[S+]([O-])c2ccccc2)C(=O)N(c2ccccc2)N1c1ccccc1 (stereo unspecified) [Sulfinpyrazone],1.21 ± 0.35,1.02 ± 0.03,0.833,1 ± 0.012
CNCCC(Oc1ccccc1OC)c1ccccc1 (stereo unspecified) [Nisoxetine hydrochloride],0.972 ± 0.43,0.94 ± 0.013,0.833,1.06 ± 0.022
N=C(N)NCC1COC2(CCCCC2)O1 (stereo unspecified) [Guanadrel sulfate],0.935 ± 0.45,1.02 ± 0.071,0.75,0.992 ± 0.012
COc1c(N2C[C@@H]3CCCN[C@@H]3C2)c(F)cc2c(=O)c(C(=O)O)cn(C3CC3)c12 [Moxifloxacin],0.919 ± 0.39,0.971 ± 0.024,0.909,0.998 ± 0.029
CC(=O)Nc1ccc(O)cc1 [Acetaminophen],0.86 ± 0.31,0.987 ± 0.037,1,0.9829 ± 0.0034
CCCCc1ccc2[nH]c(NC(=O)OC)nc2c1 [Parbendazole],2.51 ± 0.79,0.5042 ± 0.0026,0,1.81 ± 0.054
Cc1cccc(C)c1OCC(C)N (stereo unspecified) [Mexiletine hydrochloride],0.9 ± 0.27,0.98 ± 0.033,0.917,0.98 ± 0.041
CC(=O)Oc1ccccc1C(=O)O [Acetylsalicylic acid],1.2 ± 0.37,0.951 ± 0.019,0.917,1.01 ± 0.018
